Screening data (PubChem)
MCF10A rerep: induces DNA re-replication in MCF 10a normal breast cells; MCF 10A DNA re-replication, Hoechst nuclear intensity, 48 h; Potency, µM (doses to about 46.1 µM), for inactives: at the top dose activity, positive = re-replication, usual class: activators; 350,000 compounds, 2.9% hits; further: % of control where 0% means no effect; nearly all actives have a fitted effect of over 50% in size
ALOX12 inh: blocks human arachidonate 12S-lipoxygenase; P18054; purified 12hLO, xylenol orange hydroperoxide absorbance; Potency, µM (series often up to 108 µM), without a hit: at the top dose activity change, negative = inhibition, hits mostly inhibitors; 580,000 compounds, 1.1% hits; AID 1671190; further: on the % scale 0 is the no-effect control and ±100 the full control effect
Target sequence (P18054 whole entry, looked up): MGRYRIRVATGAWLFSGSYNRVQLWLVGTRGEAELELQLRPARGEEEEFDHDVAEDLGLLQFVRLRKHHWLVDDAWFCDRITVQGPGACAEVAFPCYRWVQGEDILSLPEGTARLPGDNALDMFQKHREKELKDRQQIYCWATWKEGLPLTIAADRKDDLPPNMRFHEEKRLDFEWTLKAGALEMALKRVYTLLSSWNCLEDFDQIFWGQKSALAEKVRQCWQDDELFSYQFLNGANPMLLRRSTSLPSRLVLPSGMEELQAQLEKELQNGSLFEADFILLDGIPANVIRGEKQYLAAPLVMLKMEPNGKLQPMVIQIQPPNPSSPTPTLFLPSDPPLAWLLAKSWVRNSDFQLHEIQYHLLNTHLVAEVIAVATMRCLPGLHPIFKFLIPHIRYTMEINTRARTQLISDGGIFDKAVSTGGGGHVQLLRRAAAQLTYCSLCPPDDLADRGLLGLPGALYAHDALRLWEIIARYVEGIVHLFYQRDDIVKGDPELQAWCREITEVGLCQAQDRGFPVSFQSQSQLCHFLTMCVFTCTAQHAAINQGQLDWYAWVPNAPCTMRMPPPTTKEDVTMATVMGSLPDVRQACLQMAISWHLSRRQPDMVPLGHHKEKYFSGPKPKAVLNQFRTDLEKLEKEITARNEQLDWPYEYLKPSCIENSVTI
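Purified human 12hLO (150 nM final) in 25 mM Hepes, 0.01% Triton X-100, pH 7.0 was preincubated 15 min at room temperature with compound. Then 40 uM arachidonic acid was added, 30 min. Hydroperoxide was read by Fe-XO absorbance ratio 573/405 nm.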
KB-V1 MDR tox: kills drug-selected multidrug resistant KB-V1 cells; KB-V1 MDR cells viability, CellTiter-Glo, 72 h; Potency, µM (titrated, usually from 46.1 µM), usual class: cytotoxic; 400,000 compounds, 3.4% hits; further: on the % scale 0 is the no-effect control and ±100 the full control effect; nearly all actives have a fitted effect of over 60% in size
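qHTS viability screen in drug-selected KB-V1 MDR cells: 72 h compound treatment at 37 degrees C, ATP luminescence end point.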
SW480 rerep: induces DNA re-replication in SW480 colon adenocarcinoma cells; SW480 DNA re-replication, Hoechst DNA content imaging, 48 h; 340,000 compounds, 1.8% hits; AID 624297; Potency, µM (doses to about 46.1 µM), for the others: at the top dose re-replication activation, hits mostly activators; further: % of control where 0% means no effect; nearly all actives have a fitted effect of over 55% in size
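250 cells/well; 23 nL cpd via pin tool; 48 hr, 37 C, 5% CO2; Hoechst 40 min; imager read of total nuclear intensity, ex 405/em 500-530 nm.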
PINK1 modulator: PINK1 expression modulation. PINK1 immunofluorescence, high-content cytometry, 24 h. Potency, µM (top dose mostly 76.6 µM), for inactives: at the top dose activation (PINK1 increase), actives largely listed as activators. 410,000 compounds, 0.2% hits; active means well fitted activation curve with a large enough effect; inconclusive means small, poorly fitted or top-dose-only effect; cell line not stated here; further: % of control where 0% means no effect; nearly all actives have a fitted effect of over 65% in size
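Measures PINK1 amount and localization on or inside mitochondria by immunofluorescence. Stable cells get compounds at 5 concentrations for 24 hours before fixation and staining; CCCP controls included.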
KB-3-1 cytotox: kills parental KB-3-1 adenocarcinoma cells; KB-3-1 viability, CellTiter-Glo ATP luminescence, 72 h; Potency, µM (highest dose often 46.1 µM), actives largely listed as cytotoxic; 400,000 compounds, 1.4% hits; further: on the % scale 0 is the no-effect control and ±100 the full control effect; nearly all actives have a fitted effect of over 60% in size
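Cytotoxicity measured as CellTiter-Glo luminescence after 72 h at 37 C. Compound titrations were pinned onto drug-naive KB-3-1 parental adenocarcinoma cells grown in DMEM with 10% FBS, and normalized data fitted to concentration-response curves.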
* marks the source's active call; other numbers are inactive results; i = inactive; u = inconclusive; x = no result shown; ! = not active in a repeat; [ ] = another dose, or the depositor's remark. Compounds with a hit are over-represented: about 5.8% of the library has one in this group of screens. Unless noted, the call rests on the fitted dose curve; in most records, active means well fitted curve in the direction sought with a large enough effect; inconclusive means small, poorly fitted or top-dose-only effect, or another doubt; inactive means no such curve, though single readings can be large; an effect the other way counts as inactive or inconclusive. Potency means the concentration at half of the fitted maximal effect.

SMILES | MCF10A rerep | ALOX12 inh | KB-V1 MDR tox | SW480 rerep | PINK1 modulator | KB-3-1 cytotox
Nc1nc(Nc2ccccc2)nc(NCc2ccco2)c1[N+](=O)[O-] | u | u | 16µM* | -5% | 0% | i
CCCCCn1c(SCC(N)=O)nc2c1c(=O)[nH]c(=O)n2C | x | 36% | x | x | x | x
COc1ccccc1-c1c(C(F)(F)F)oc2cc(OS(C)(=O)=O)ccc2c1=O | 1% | 9% | 21µM* | -5% | 4% | u
O=C(COC(=O)c1ccccc1)NC1CCCCCC1 | -17% | -2% | i | -12% | 0% | i
Fc1ccc(N2CCN(c3nc(-c4ccco4)cc(C(F)(F)F)n3)CC2)cc1 | u | -3% | i | -9% | 3% | i
COc1ccc(-c2nc3cc(NC(=O)COc4ccc(F)cc4)ccc3o2)cc1 | x | u | i | x | 8% | i
COC(=O)c1ncoc1-c1ccccc1C(=O)N1CCN(c2ccccc2)CC1 | x | 2% | x | x | x | x
COc1ccccc1C(NC(=O)C1CCN(CCc2ccc(Br)cc2)CC1)c1ccccn1 (stereo unspecified) | x | 40µM* | i | x | 0% | i
Cc1nn(-c2ccccc2)c2c1C(O)n1c(nc3ccccc31)S2 (stereo unspecified) | 16µM* | -24% | 18µM* | -3% | x | i
CCOC(=O)CN(C(=O)Cn1nnc(-c2ccc(C)cc2)n1)C(CC)C(=O)NC1CCCC1 (stereo unspecified) | 1% | 3% | 4.1µM* | 1% | 15%[38.3 µM] | i
COc1ccc(Nc2nc(-c3ccc(OC)cc3)cs2)cc1 | -7% | -24% | u | -2% | 1% | i
Cc1onc(-c2ccccc2)c1-c1nnc(CN2CCN(CC(=O)N3CCOCC3)CC2)o1 | x | 7% | x | x | x | x
COc1ccc(-c2noc([C@@H]3Cc4nc[nH]c4CN3Cc3ccc(NC(C)=O)cc3)n2)cc1 | x | 96% | x | x | x | x
COC(=O)c1sc(NC(=O)c2cc(-c3ccccc3)nc3ccccc23)c(C#N)c1C | u | -27% | 1.6µM* | 23% | 5.6µM* | 1.5µM*
CCOC(=O)c1c(C)[nH]c(C(=O)COC(=O)c2cnccn2)c1C | u | -24% | i | -10% | 2% | i
CSc1ccc(Cn2c(C)c(C(=O)NCc3cccc(C)c3)sc2=O)cc1 | x | 1% | 9.2µM* | x | -1% | i
CCOC(=O)C(C)(C)Sc1ncnc2nc[nH]c12 | -1% | 16% | i | -1% | -7%[38.3 µM] | i
CC(C)(C)c1cc(C[C@@H]2CC[C@H](O)[C@@H](CN(CC3CC3)CC3CC3)O2)no1 | x | 29%[176 µM] | x | x | x | x
Cc1cccc2sc(NC(=O)C3c4ccccc4Oc4ccccc43)nc12 | 6.5µM* | -16% | u | u | 7%[38.3 µM] | i
CCN(CC)S(=O)(=O)c1ccc2c(c1)N(CC(=O)NCCCN1CCN(c3cc(Cl)ccc3C)CC1)C(=O)CO2 | x | u | 13µM* | x | 1% | u
COC(=O)Cn1c(C)c(/C=C/c2cc[n+](C)cc2)c2ccccc21 | -1% | 45µM* | i | -2% | 0% | u
CC1(C)OC1COc1c2ccoc2cc2oc(=O)ccc12 (stereo unspecified) | u | -1% | i | -31% | 2% | i
COc1ccc2nc(NC(=O)C3CCCN3S(=O)(=O)c3ccc(C)cc3)sc2c1 (stereo unspecified) | 15% | 0% | 18µM* | 5% | -2% | i
COC(=O)c1c(NC(=O)CN(c2ccccc2)S(C)(=O)=O)sc2c1CCCC2 | 1% | -24% | 10µM* | -4% | 6% | i
O=S(=O)(CCSc1ccc(Br)cc1)c1ccc(Cl)cc1 | x | 22% | x | x | x | x
SMILES | MCF10A rerep | ALOX12 inh | KB-V1 MDR tox | SW480 rerep | PINK1 modulator | KB-3-1 cytotox
O=C(NCCOc1cccc2cccnc12)c1cccs1 | 2% | -5% | i | 3% | 0% | i
COc1cc(Cl)ccc1OCc1cc(C(=O)N2C[C@]3(C)C[C@H]2CC(C)(C)C3)no1 | 21µM* | -26% | x | 7% | u | x
Cc1ccccc1-c1cc(C(=O)Nc2sc(C(=O)OC(C)C)c(C)c2C#N)c2ccccc2n1 | u | 0% | 8.2µM* | u | 13µM* | 5.2µM*
Clc1cccc(/C=N/Nc2ccc(Cl)c(Cl)c2)c1 | x | 5.6µM* | x | x | x | x
CCCCn1c(SCC(=O)N2c3ccccc3Sc3ccccc32)nc2c1c(=O)n(C)c(=O)n2C | 20% | -4% | 15µM* | u | -2% | 16µM*
O=c1oc(-c2cccs2)nc2sc3c(c12)CCCC3 | 18µM* | 6% | i | u | 11%[38.3 µM] | i
Cc1ccccc1NCc1ccccc1O | 0% | u | i | -6% | 15% | i
COc1cc(NC(=O)C(c2ccccc2)c2ccccc2)c(OC)cc1Cl | x | 12% | x | x | x | x
CCn1nnc(NC(=O)c2ccc([N+](=O)[O-])o2)n1 | 15µM* | -1% | i | u | 1% | u
COc1ccc(NC(=S)NNC(=S)Nc2cccc(C(F)(F)F)c2)cc1 | 15µM* | u | i | -35% | 4% | i
Clc1ccc2c(NN=C3CCCC3)ccnc2c1 | x | 7.9µM* | x | x | x | x
Cc1cc(-c2ccc(/C=N/n3cnnc3)o2)ccc1Cl | -2% | -4% | i | -3% | -1% | i
OCCNCc1cc(Br)ccc1OCc1ccc(F)cc1 | 0% | -2% | i | -13% | 1% | i
CN(Cc1ccc(F)cc1)C(=O)c1cccc(S(=O)(=O)N2CCN(c3ccccc3)CC2)c1 | 7% | u | u | 14% | 4% | u
O=C(Nc1ccc(OC(F)F)cc1)c1cc(=O)[nH]c2ccccc12 | x | 60% | x | x | x | x
CN(C)C(=O)c1ccc(CNc2nc3ccccc3o2)cc1 | x | 10% | x | x | x | x
CCOc1ccc(-n2nnc3c(=O)n(Cc4nc(-c5ccc(SC)cc5)no4)cnc32)cc1 | x | -11% | x | x | x | x
Cc1cc(C)cc(-n2c(C)cc(/C=N/NC(=O)c3ccncc3)c2C)c1 | -28% | 32% | i | 24%[1.84 µM] | 5% | i
CCOC(=O)c1c(NC(=O)c2ccccc2N(C)S(=O)(=O)c2ccccc2)sc2c1CCCC2 | u | -2% | 5.8µM* | 5.2µM* | 7% | 2.9µM*
CC(=O)N(Cc1ccccc1)Cc1cc2ccccc2[nH]c1=O | x | 1% | x | x | x | x
FC(F)(F)c1cccc(-n2nnnc2C2(N3CCOCC3)CCCC2)c1 | x | -48% | x | x | x | x
COc1ccc2oc(C(=O)c3ccccc3)c(N)c2c1 | 15µM* | 0% | i | u | 1% | i
O=c1oc2ccccc2n1CCN1CCN(c2ccccc2F)CC1 | x | 35% | x | x | x | x
